From PubChem BioAssay AID463173 (ICCB-Longwood Screening Facility, Harvard Medical School, 2010) come the findings set out here.

Molecules are shown by their SMILES. About 1,700 (3.3%) of roughly 52,000 compounds were called active. Only a selection was taken, and actives are over-represented in it overall. A number with no mark means an inactive call. No stated cut-off is given here; in the data, active means survival mostly below about 52% (no sharp cut-off); inactive means mostly above about 56%.

The assay concerns Wild type. In words: S. aureus survival, RN4220 and DeltatarO strains – OD600, teichoic acid synthesis inhibitors, primary screen (AID 463173). The following applies: S. aureus RN4220 wild type/DeltatarO growth, OD600, 18 h, active compounds read low, screened at 18.75 µg/mL (by protocol).
For `CCCCOC(=O)c1ccc(Nc2ncnc3c2cnn3-c2cccc(C)c2)cc1`, the survival is 88%.

On to `O=C(NCCCO)c1cc2sc3ccccc3c2s1`, for which the survival was 103%.

With `Cc1ccccc1Cn1c2ccccc2c2cnn(CC(=O)N3CCC(C)CC3)c(=O)c21`, the survival is 12% (active).

As to `COCCN1C(=O)c2[nH]nc(-c3ccccc3O)c2C1c1ccc(OCc2ccccc2)c(OC)c1` (stereo not drawn), the survival is 43%.

For `CC(NC(=O)C(=O)Nc1c2c(nn1-c1ccccc1)CSC2)c1ccccc1` (stereo not drawn), the survival was 55%.

In the case of `CCOc1ccc(CNC(=O)Cn2nc(C)c3c(C)n(-c4ccc(C)cc4)nc3c2=O)cc1`, the survival is 78%.

`O=C1c2ccccc2-c2onc3c(Br)cc(NC4CCCCC4)c1c23`: the survival was 86%.

As to `Cc1nc2c(C(=O)NCCc3ccccc3)cnn2c(C)c1Cc1c(F)cccc1Cl`, the survival is 71%.

With `O=C(CN1C(=O)CSC1=O)N1CCCCC1`, the survival was 97%.

As for `CCCS(=O)(=O)Nc1cccc(-c2cn3ccsc3n2)c1`, the survival was 159%.

For `CCOc1ccccc1NC(=O)c1ccc(F)c(S(=O)(=O)N2CCN(c3ccc(F)cc3)CC2)c1`, the survival was 60%.

As for `CC(=O)Nc1cccc(C(=O)NCc2ccc3c(c2)CCN3C(=O)c2ccccc2)c1`, the survival is 63%.

Turning to `O=C(CSc1nc2c([nH]c3ccccc32)c(=O)n1-c1ccccc1)Nc1cccc(C(F)(F)F)c1`, the survival is -6% (active).

On to `COc1ccccc1OCCn1c(COc2cc(C)ccc2C)nc2ccccc21`, for which the survival is 87%.

Regarding `COC(=O)c1ccc(NS(=O)(=O)c2ccc3[nH]c4c(c3c2)CCCC4)cc1`, the survival was 1% (active).

On to `Cc1ccc(S(=O)(=O)Cc2nc(-c3ccc(C(=O)NCCCOC(C)C)cc3)oc2C)cc1`, for which the survival is 75%.

For `COc1ccc(OC)c(C2N=C(N)Nc3nc4ccccc4n32)c1` (stereo not drawn), the survival was 72%.

In the case of `Cc1ccc(NC(=O)NCC2CCN(Cc3cccc(Cl)c3)CC2)cc1Cl`, the survival is -6% (active).

On to `Cc1ccc(-c2nnc(SCc3ccccc3C#N)o2)cc1`, for which the survival was 66%.

Regarding `CCC(Sc1nc(N)cc(=O)[nH]1)C(=O)NC(C)c1ccccc1` (stereo not drawn), the survival is 103%.

As to `COC(=O)C1=C(C)Nc2nc3ccccc3n2C1c1ccccc1` (stereo not drawn), the survival is 91%.

As to `Cc1nn2c(C)c(C(=O)NCC(C)c3ccccc3)cnc2c1-c1ccccc1` (stereo not drawn), the survival is 75%.

Turning to `COc1ccc(CCC(=O)NC2CC(=O)N(c3ccc(OC)cc3)C2)cc1` (stereo not drawn), the survival is 79%.

As for `Cc1ccccc1Cn1c(CN2CCC(C(=O)NCCc3ccccc3)CC2)cc2ccccc21`, the survival was 110%.

As for `CCc1ccccc1NC(=O)CSc1nnc(-c2ccccc2)c(-c2ccccc2)n1`, the survival was 69%.

As for `Cc1ccccc1-c1nnc(CN2CCN(c3cc(Cl)ccc3C)CC2)o1`, the survival is 86%.

Take `CCc1ccc(S(=O)(=O)c2nnn3c2nc(N(CC)Cc2ccccc2)c2cc(Cl)ccc23)cc1`: the survival was 92%.

`Cc1cc(C)n(CCc2nc3c4ccccc4nc(N4CCN(c5cccc(C)c5C)CC4)n3n2)n1`: the survival is 74%.

`Cc1cccc(NC(=O)CCNS(=O)(=O)c2ccc3c(c2)CCCC(=O)N3)c1C`: the survival is 80%.

In the case of `CCOC(=O)C1CCN(c2nc(-c3ccc(Br)cc3)nc3ccccc23)CC1`, the survival was 75%.

With `CCN(CCCNC(=O)c1cc2c(Cl)nc3ccccc3c2s1)Cc1ccccc1`, the survival was 96%.

On to `COc1cccc(NC(=O)Cn2cc(C(=O)C3CCCCC3)c3ccccc32)c1`, for which the survival is 73%.

Take `Cc1ccc(C(=O)Nc2ccc(-c3nc4ccccc4s3)c(O)c2)c(C)c1`: the survival was 91%.

With `Cc1cccc(OCC(=O)N(Cc2cccs2)c2ccc(Cl)cc2)c1C`, the survival was 79%.

As to `COc1ccccc1N1CCN(c2ncnc3c2cnn3-c2cc(Cl)ccc2C)CC1`, the survival is 136%.

Turning to `CCc1ccc(CNC(=O)CSc2c3c(nc4ccc(Cl)cc24)CCCC3)cc1`, the survival was 76%.

In the case of `COc1ccc(NC(=O)CCc2c(C)nc3c(-c4ccc(F)cc4)c(C)nn3c2C)c(OC)c1`, the survival is 78%.

As for `Fc1ccc(Nc2ncnc3c2nc2n3CCCC2)cc1`, the survival is 76%.

On to `Oc1ccc(NCc2ccc(OCc3ccccc3Cl)cc2)cc1`, for which the survival was -4% (active).

Take `CCOC(=O)c1cc2c(=O)n3ccccc3nc2n(Cc2ccco2)c1=NC(=O)c1ccccc1OC`: the survival is 64%.

As for `COCCNC(=O)c1cnn(-c2cccc(C)c2)c1-n1cccc1`, the survival was 99%.

Consider `Cc1cc(NC(=O)CSc2nc(-c3cccc(F)c3)nc3c2c(=O)n(C)c(=O)n3C)no1`, for which the survival was 68%.

`Cc1cccc(CS(=O)(=O)CC2Nc3ccc(C(=O)NCc4ccccc4)cc3NC2=O)c1` (stereo not drawn): the survival is 71%.

Regarding `Oc1cccc(-c2nc(-c3cccs3)c(-c3cccs3)[nH]2)c1`, the survival was 3% (active).

With `O=C(O)c1cnc2ccccn2c1=O`, the survival was 109%.

Regarding `CCOc1ccccc1NC(=O)c1cc2ccc3cccnc3c2[nH]1`, the survival was 10% (active).

For `CCOC(=O)c1c(C)[nH]c(C)c1S(=O)(=O)N1CCC(C(=O)Nc2ccc(OCC)cc2)CC1`, the survival was -3% (active).

For the compound `Nn1cnnc1SCC(=O)N(C1CCCCC1)C1CCCCC1`, the survival is 107%.

In the case of `C=Cc1ccc(CN2C(=O)N(c3ccc(CC)cc3)S(=O)(=O)c3ccccc32)cc1`, the survival is 1% (active).

On to `Cc1cc(C)cc(OCc2ccc(C(=O)Nc3ccccc3F)o2)c1`, for which the survival is 72%.

Take `COC(=O)c1cc2oc3ccccc3c2n1Cc1nc(-c2cccc(C)c2)oc1C`: the survival was 72%.

With `CN(Cc1ccccc1)c1ccc(-c2nc(-c3ccccn3)no2)cc1[N+](=O)[O-]`, the survival was 67%.

Take `CCc1ccc(CNC(=O)c2ccc(-c3nc(CSc4ccc(C)cc4)c(C)o3)cc2)cc1`: the survival was 63%.

Regarding `Cc1ccc(CN2C(=O)c3ccccc3Sc3ccc(C(=O)NCc4ccco4)cc32)cc1`, the survival was 55%.

For `CN(C)CCCNC(=O)C(=O)NCC(c1ccc2c(c1)OCO2)N1CCOCC1` (stereo not drawn), the survival is 124%.

`Cc1ccc(C(=O)CC2(O)C(=O)N(Cc3ccccc3)c3ccccc32)c(C)c1` (stereo not drawn): the survival is 20%.

Consider `Cc1nc2nc(NC(=O)C(C)C)[nH]n2c(=O)c1Cc1ccccc1`, for which the survival is 88%.

On to `CC(C)=NNC(=O)c1nnn(-c2nonc2N)c1CN1CCOCC1`, for which the survival was 108%.
